Values joined by “and” are separate entries in the source; they are usually repeats but may differ in a detail not shown here. Equal values may be shown once. Inconclusive results are not listed. Entries that show only a call come without a potency. Some compounds were tested as several samples or in several runs, with calls that do not always agree. Active and inactive are the calls of the source. Unless noted, calls come from the whole dose curve; as a rule, active = well fitted curve in the direction sought with a large enough effect in the repeat runs; inconclusive = weak or mixed curves; inactive = no such curve, though single readings can be large; an effect the other way counts as inactive or inconclusive.
Columns and labels:
[1] = qHTS assay to identify small molecule agonists of the RXR signaling pathway - cell viability counter screen (AID 1159529); note: nearly all actives have a fitted effect of over 50% in size; note: potency is the fitted concentration of half-maximal effect
In short: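 Counter screen: CellTiter-Glo luminescence. Cells: RXR-alpha-UAS-bla HEK 293T. Medium: 2% charcoal-stripped FBS. Treatment: 16 h, 37 C. Reagent incubation: 30 min, RT.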

[2] = qHTS assay to identify small molecule antagonists of the retinoid acid receptor (RAR) signaling pathway - cell viability counter screen (AID 1159551); note: nearly all actives have a fitted effect of over 35% in size; note: potency is the fitted concentration of half-maximal effect
In short: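 Cells (C3RL4) are plated, incubated overnight, dosed with compound in DMSO, then given retinol at 1 uM final. After 6 h at 37 C, CellTiter-Glo is added and luminescence read following 30 min at room temperature.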

[3] = qHTS assay to identify small molecule antagonists of the constitutive androstane receptor (CAR) signaling pathway - cell viability counter screen (AID 1224837); note: nearly all actives have a fitted effect of over 45% in size; note: potency is the fitted concentration of half-maximal effect
In short: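 Viability was measured with CellTiter-Fluor in a HepG2 line carrying stably transfected hCAR and a CYP2B6-2.2kb construct. Cells were exposed for 23 hr at 37 C to 15 compound concentrations with 50 nM CITCO as agonist.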

[4] = qHTS assay to identify small molecule agonists of the hypoxia (HIF-1) signaling pathway - cell viability counter screen (AID 1224844; calls by dose curve; note: nearly all actives have a fitted effect of over 50% in size; note: potency is the fitted concentration of half-maximal effect)
In short: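 Cytotoxicity was measured in parallel with the HRE-driven beta-lactamase readout: after 17 hrs of compound exposure at 37C, HRE-bla ME-180 cells received CellTiter-Glo and luminescence was recorded 30 min later.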

[5] = qHTS RealTime-Glo MT Cell Viability Assay in HEK293 cells - 16 hour (AID 1224872); note: nearly all actives have a fitted effect of over 50% in size; note: potency is the fitted concentration of half-maximal effect
In short: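 HEK293 cells seeded with NanoLuc/prosubstrate reagent, rested 5 h at 37 C, then dosed and kept at 37 C up to 40 h. Nonlytic real-time luminescence from viable cells read at 0, 8, 16, 24, 32 and 40 h.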

[6] = qHTS assay to identify small molecule agonists of the androgen receptor (AR) signaling pathway in the presence of an antagonist - cell viability counter screen (AID 1259379); note: nearly all actives have a fitted effect of over 25% in size; note: potency is the fitted concentration of half-maximal effect
In short: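 Cytotoxicity is assessed by CellTiter-Fluor in MDA-kb2 cells carrying an MMTV-driven luciferase reporter. Cells receive 3.0uM nilutamide plus compounds at 15 concentrations and incubate 16 hr at 37C without CO2 before fluorescence reading.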

[7] = qHTS assay to identify small molecule agonists of the estrogen receptor beta (ER-beta) signaling pathway - cell viability counter screen (AID 1259380); note: potency is the fitted concentration of half-maximal effect; nearly all actives have a fitted effect of over 30% in size
In short: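 Cytotoxicity is measured in parallel with the reporter screen: after 16 hr compound exposure at 37C and a 2 hr LiveBLAzer step, CellTiter-Glo is added to the same ER-beta-UAS-bla HEK293T wells and luminescence read after 30 min.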

[8] = qHTS assay to identify small molecule antagonists of the estrogen receptor beta (ER-beta) signaling pathway - cell viability counter screen (AID 1259382); note: nearly all actives have a fitted effect of over 55% in size; note: potency is the fitted concentration of half-maximal effect
In short: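 Cytotoxicity counter screen multiplexed with the beta-lactamase antagonist assay: GripTite HEK293T ER-beta-bla cells were treated 16 hr with test chemicals in the presence of 1nM 17-beta-estradiol, and viability was measured by CellTiter-Glo.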

[9] = qHTS assay to identify small molecule antagonists of the progesterone receptor (PR) signaling pathway - cell viability counter screen (AID 1346798); note: potency is the fitted concentration of half-maximal effect; nearly all actives have a fitted effect of over 50% in size
In short: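 CellTiter-Glo luminescence; PR-UAS-bla HEK293T, 3,000 cells/well; compound + R5020, 16 hr, 37C/5% CO2; 30 min RT before read.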

[10] = Human pregnane X receptor (PXR) small molecule agonists, qHTS cell viability counter screen (AID 1346977); note: nearly all actives have a fitted effect of over 50% in size; note: potency is the fitted concentration of half-maximal effect
In short: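 Viability counter screen: CellTiter-Fluor signal in PXR-Luc HepG2 cells, 24hr compound exposure, 37C, 5% CO2.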

[11] = Caspase-3/7 induction in CHO-K1 cells by small molecules, qHTS cell viability counter screen (AID 1346979); note: nearly all actives have a fitted effect of over 35% in size; note: potency is the fitted concentration of half-maximal effect
In short: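 Viability readout by fluorescence (CellTiter-Fluor) on wild-type CHO-K1 cells exposed for 16hr at 37C and 5% CO2 to compounds delivered in DMSO; reagent incubated 1hr before reading.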

[12] = Caspase-3/7 induction in HepG2 cells by small molecules, qHTS cell viability counter screen (AID 1346981); note: nearly all actives have a fitted effect of over 30% in size; note: potency is the fitted concentration of half-maximal effect
In short: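 Cell viability is measured as a cytotoxicity counter screen alongside the Caspase-Glo 3/7 readout in identical wells. Wild-type HepG2 cells are treated with test compounds for 16 hr at 37 C before CellTiter-Fluor addition and a 1-hr incubation.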

[13] = qHTS assay to test for compound auto fluorescence at 590 nm (red) in HepG2 cells (AID 720674)
In short: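 Compound auto-fluorescence is scored relative to Rose Bengal sodium, measured at 540/590 nm in live HepG2 cultures after 1 hr compound contact (37 C, 5% CO2).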

[14] = molecular target: Nuclear receptor subfamily 1 group I member 3 (Homo sapiens) (UniProt Q14994); assay: qHTS assay to identify small molecule agonists of the constitutive androstane receptor (CAR) signaling pathway (AID 1224839); note: nearly all actives have a fitted effect of over 15% in size; note: potency is the fitted concentration of half-maximal effect
Chain of Nuclear receptor subfamily 1 group I member 3 (Homo sapiens) (Q14994 whole entry, looked up): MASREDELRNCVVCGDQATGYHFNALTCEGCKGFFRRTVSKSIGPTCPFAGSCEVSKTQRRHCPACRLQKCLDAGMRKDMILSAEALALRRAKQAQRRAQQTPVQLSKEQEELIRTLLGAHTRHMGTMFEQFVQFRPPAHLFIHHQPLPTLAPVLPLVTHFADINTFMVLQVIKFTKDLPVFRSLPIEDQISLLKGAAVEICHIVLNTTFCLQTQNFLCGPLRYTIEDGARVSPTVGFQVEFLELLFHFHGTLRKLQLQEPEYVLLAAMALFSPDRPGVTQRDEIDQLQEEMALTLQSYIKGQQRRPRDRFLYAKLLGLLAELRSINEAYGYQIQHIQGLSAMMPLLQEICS
In short: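 Readout: firefly luciferase luminescence via ONE-Glo. System: HepG2 double-stable for hCAR and CYP2B6-2.2kb. Conditions: 15-point compound titration, PK11195 at 0.75 uM final, 24 h incubation.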

[15] = qHTS RealTime-Glo MT Cell Viability Assay in HepG2 cells - 8 hour (AID 1224873); note: nearly all actives have a fitted effect of over 55% in size
In short: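 HepG2 cells mixed with RealTime-Glo MT reagents (NanoLuc plus cell-permeant prosubstrate) were seeded at 600 cells/well, incubated 5 h at 37 C/5% CO2, then pinned with compounds in DMSO; nonlytic luminescence tracked viability during 40 h treatment.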

[16] = A CellTox Green Cytotoxicity Assay to monitor cytotoxicity in HEK293 cells - 24 hour (AID 1224875); note: nearly all actives have a fitted effect of over 45% in size; note: potency is the fitted concentration of half-maximal effect
In short: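 Cells (HEK293, 600/well) and dye reagent are dispensed together. After 5 h at 37 C, 23 nL compound is pinned in. Plates stay at 37 C for 40 h with fluorescence read at 0h, 8h, 16h, 24h, 32h and 40h.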

[17] = molecular target: Cytochrome P450 2D6 (Homo sapiens) (UniProt P10635); assay: Cytochrome P450 Family 2 Subfamily D Member 6 (CYP2D6) small molecule antagonists: luciferase reporter qHTS assay (AID 1671196); note: nearly all actives have a fitted effect of over 50% in size; note: potency is the fitted concentration of half-maximal effect
Chain of Cytochrome P450 2D6 (Homo sapiens) (P10635 whole entry, looked up): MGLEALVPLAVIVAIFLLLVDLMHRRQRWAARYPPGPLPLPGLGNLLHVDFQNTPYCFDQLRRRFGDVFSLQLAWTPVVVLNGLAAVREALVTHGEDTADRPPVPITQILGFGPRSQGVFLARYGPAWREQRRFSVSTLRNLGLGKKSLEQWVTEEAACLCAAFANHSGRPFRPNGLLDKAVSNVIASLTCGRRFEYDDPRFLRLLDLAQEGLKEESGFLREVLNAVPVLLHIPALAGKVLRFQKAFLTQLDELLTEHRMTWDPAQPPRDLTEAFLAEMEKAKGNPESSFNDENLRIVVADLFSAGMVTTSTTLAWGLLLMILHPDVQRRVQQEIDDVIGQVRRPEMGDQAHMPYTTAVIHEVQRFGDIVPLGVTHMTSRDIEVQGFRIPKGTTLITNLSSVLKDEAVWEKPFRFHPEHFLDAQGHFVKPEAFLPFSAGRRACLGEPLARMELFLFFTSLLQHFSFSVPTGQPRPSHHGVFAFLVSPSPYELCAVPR
In short: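 Enzyme and proluciferin substrate were first combined with test chemical for 10 min at room temperature. Adding NADPH regeneration solution started a 1 h reaction, stopped with luciferin detection reagent and read by luminescence 20 min later.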

[18] = molecular target: Cytochrome P450 3A4 (Homo sapiens) (UniProt P08684); assay: Cytochrome P450 Family 3 Subfamily A Member 4 (CYP3A4) small molecule antagonists: luciferase reporter qHTS assay (AID 1671201)
Chain of Cytochrome P450 3A4 (Homo sapiens) (P08684 whole entry, looked up): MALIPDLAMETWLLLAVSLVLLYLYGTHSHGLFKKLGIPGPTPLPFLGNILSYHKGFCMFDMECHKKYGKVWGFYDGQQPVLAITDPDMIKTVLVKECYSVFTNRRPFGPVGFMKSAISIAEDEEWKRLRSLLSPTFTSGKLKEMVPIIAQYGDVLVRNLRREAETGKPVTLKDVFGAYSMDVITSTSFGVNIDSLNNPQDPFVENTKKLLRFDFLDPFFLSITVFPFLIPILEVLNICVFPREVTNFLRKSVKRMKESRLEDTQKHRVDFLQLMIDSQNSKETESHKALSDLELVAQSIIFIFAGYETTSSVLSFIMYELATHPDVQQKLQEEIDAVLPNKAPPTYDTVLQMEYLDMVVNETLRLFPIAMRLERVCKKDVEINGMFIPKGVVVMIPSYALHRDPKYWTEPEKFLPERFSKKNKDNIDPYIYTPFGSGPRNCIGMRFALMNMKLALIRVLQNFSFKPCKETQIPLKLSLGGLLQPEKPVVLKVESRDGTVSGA
In short: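 Relative luminescence units after 20 min with luciferin detection reagent served as read-out. Beforehand, CYP3A4 turned over a proluciferin substrate for 1 h at room temperature with NADPH regeneration, following 10 min compound preincubation.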

[19] = qHTS assay for small molecule agonists of the p53 signaling pathway (AID 651631; calls by dose curve; note: nearly all actives have a fitted effect of over 15% in size; note: potency is the fitted concentration of half-maximal effect)
In short: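 Testing took place in human colorectal HCT-116 cells with stable p53RE-driven beta-lactamase. After 16 h of compound exposure at 37 °C, a FRET substrate was added and fluorescence recorded 2 h later.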

[20] = molecular target: Thyrotropin-releasing hormone receptor (Homo sapiens) (UniProt P34981); assay: qHTS assay to identify small molecule agonists of the thyrotropin-releasing hormone receptor (TRHR) signaling pathway (AID 1346891; calls by dose curve;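 note: HEK293 cells expressing TRHR with calcium dye readout; series mostly up to about 58 µM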)
Chain of Thyrotropin-releasing hormone receptor (Homo sapiens) (P34981 whole entry, looked up): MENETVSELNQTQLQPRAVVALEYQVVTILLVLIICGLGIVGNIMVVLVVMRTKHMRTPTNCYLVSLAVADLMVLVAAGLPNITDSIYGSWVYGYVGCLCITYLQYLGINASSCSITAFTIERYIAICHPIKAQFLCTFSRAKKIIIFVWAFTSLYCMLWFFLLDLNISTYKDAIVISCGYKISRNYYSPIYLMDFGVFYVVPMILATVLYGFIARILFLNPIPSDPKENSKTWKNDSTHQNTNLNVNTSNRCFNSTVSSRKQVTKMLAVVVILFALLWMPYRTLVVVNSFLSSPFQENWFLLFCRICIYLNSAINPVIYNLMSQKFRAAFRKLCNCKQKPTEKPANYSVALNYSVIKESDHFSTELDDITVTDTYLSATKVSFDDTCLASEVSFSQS
In short: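 Compounds were tested as agonists at 15 concentrations, in triplicate, on TRHR-Hek293 cells; calcium-sensitive dye fluorescence was recorded for 3 min following addition.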

In the case of C[C@]12CC[C@@H](O)C[C@@H]1CC[C@@H]1[C@@H]2CC[C@]2(C)C(=O)CC[C@@H]12, the Potency [1] is reported as 17.4 µM (active), the Potency [2] is reported as “inactive” and the Potency [3] is reported as “inactive”. For the same compound, the Potency [4] was 21.9 µM (active), the Potency [5] was 38.9 µM (active) and the Potency [6] was “inactive”. For the same compound, the Potency [7] was 27.3 µM (active), the Potency [8] was 43.3 µM (active) and the Potency [9] was 48.6 µM (active). The Potency [10] was “inactive”, the Potency [11] was 61.1 µM (active) and the Potency [12] was “inactive”.

With O=C1C(I)=CC(=C(c2cc(I)c(O)c(I)c2)c2ccccc2C(=O)O)C=C1I the outcome [13] was “inactive”, the Potency [1] was “inactive” and the Potency [2] was “inactive”. The Potency [3] was “inactive”, the Potency [14] was “inactive” and the Potency [5] was “inactive”. For the same compound, the Potency [15] was “inactive”, the Potency [16] was “inactive” and the Potency [6] was “inactive”. For the same compound, the Potency [7] was 9.44 µM (active), the Potency [10] was “inactive” and the Potency [17] was “inactive”. The Potency [18] was “inactive”.

With c1ccncc1 the Potency [19] was “inactive”.

With Brc1c2ccccc2cc2ccccc12 the Potency [19] was 61.8 µM (active).

For Nc1cccc(C(F)(F)F)c1, the Potency [19] was “inactive”.

In the case of COc1ccc(C(c2ccc(OC)cc2)C(Cl)(Cl)Cl)cc1, the Potency [19] is reported as 30.6 µM (active), the outcome [13] is reported as “inactive” and the Potency [2] is reported as “inactive”. The Potency [3] was “inactive”, the Potency [14] was 2.42 µM (active) and the Potency [4] was “inactive”. For the same compound, the Potency [16] was “inactive”, the Potency [8] was “inactive” and the outcome [20] was “inactive”. The Potency [11] was 60.8 µM (active), the Potency [17] was 44.5 µM (active) and the Potency [18] was “inactive”.

With c1cc(OCC2CO2)cc(OCC2CO2)c1 (stereo not given) the Potency [19] was 21.5 µM (active).

For CO/C=C(/C(=O)OC)c1ccccc1Oc1cc(Oc2ccccc2C#N)ncn1, the outcome [13] was “inactive”, the Potency [1] was 41.5 µM (active) and the Potency [2] was 32.7 µM (active). The Potency [6] was 23.1 µM (active), the Potency [7] was 51.8 µM (active) and the Potency [8] was 54 µM (active). The Potency [9] was 51.8 µM (active), the outcome [20] was “inactive” and the Potency [10] was 6.52 µM (active). The Potency [11] was 1.05 µM (active), the Potency [12] was 24.5 µM (active) and the Potency [17] was 43.1 µM (active). The Potency [18] was “inactive”.

With CN1CSC(=S)N(C)C1 the Potency [19] was “inactive”, the outcome [13] was “inactive” and the Potency [1] was 10.9 µM (active) and 8.69 µM (active). For the same compound, the Potency [2] was “inactive”, the Potency [3] was 5.42 µM (active) and 7.67 µM (active) and the Potency [14] was “inactive”. The Potency [5] was 15.4 µM (active), the Potency [15] was “inactive” and the Potency [16] was “inactive”. For the same compound, the Potency [6] was 27.2 µM (active) and inactive, the Potency [7] was 4.31 µM (active) and 9.66 µM (active) and the Potency [8] was 9.64 µM (active) and 8.61 µM (active). For the same compound, the Potency [9] was 27.2 µM (active) and 21.6 µM (active), the outcome [20] was “inactive” and the Potency [10] was 5.01 µM (active) and 21.6 µM (active). The Potency [11] was 1.36 µM (active) and 7.67 µM (active), the Potency [12] was “inactive” and the Potency [17] was “inactive”. The Potency [18] was “inactive”.

With COc1ccccc1[N+](=O)[O-] the Potency [19] was “inactive”.

With C=CC(=O)OCCCC the Potency [19] was “inactive”.

For C=CCOC(=O)c1ccccc1C(=O)OCC=C, the Potency [19] was “inactive”.

For C[C@@]12C(=O)OC(=O)[C@]1(C)C1CCC2O1, the Potency [19] was 1.6 µM (active).

In the case of Clc1ccccc1-c1ccccc1Cl, the outcome [13] is reported as “inactive”, the Potency [3] is reported as “inactive” and the Potency [15] is reported as “inactive”. For the same compound, the Potency [16] was 35.2 µM (active), the Potency [6] was “inactive” and the Potency [8] was “inactive”. For the same compound, the outcome [20] was “inactive”, the Potency [10] was “inactive” and the Potency [11] was “inactive”. The Potency [12] was “inactive”, the Potency [17] was “inactive” and the Potency [18] was “inactive”.

For CC(C)(C)OCC1CO1 (stereo not given), the Potency [19] was “inactive”.
